Test [1] concerns the target RAC-alpha serine/threonine-protein kinase (Homo sapiens) (UniProt P31749). The note with it: at 0.1 µM.
For test [2] the target is unchanged. The note with it: at 1 µM.
Test [3] deals with RAC-beta serine/threonine-protein kinase (Homo sapiens) (UniProt P31751). The note with it: at 0.1 µM.
The target is the same in test [4]. To be noted: at 1 µM.
Test [5] has as its target RAC-gamma serine/threonine-protein kinase (Homo sapiens) (UniProt Q9Y243). The note with it: at 0.1 µM.
Test [6] has the same target. To be noted: at 1 µM.
Test [7] addresses G protein-coupled receptor kinase 6 (Homo sapiens) (UniProt P43250). To be noted: at 0.1 µM.
The target is the same in test [8]. The note with it: at 1 µM.
The target in test [9] is T1, Rhodopsin kinase GRK7 (Homo sapiens) (UniProt Q8WTQ7).
T1 sequence (whole entry): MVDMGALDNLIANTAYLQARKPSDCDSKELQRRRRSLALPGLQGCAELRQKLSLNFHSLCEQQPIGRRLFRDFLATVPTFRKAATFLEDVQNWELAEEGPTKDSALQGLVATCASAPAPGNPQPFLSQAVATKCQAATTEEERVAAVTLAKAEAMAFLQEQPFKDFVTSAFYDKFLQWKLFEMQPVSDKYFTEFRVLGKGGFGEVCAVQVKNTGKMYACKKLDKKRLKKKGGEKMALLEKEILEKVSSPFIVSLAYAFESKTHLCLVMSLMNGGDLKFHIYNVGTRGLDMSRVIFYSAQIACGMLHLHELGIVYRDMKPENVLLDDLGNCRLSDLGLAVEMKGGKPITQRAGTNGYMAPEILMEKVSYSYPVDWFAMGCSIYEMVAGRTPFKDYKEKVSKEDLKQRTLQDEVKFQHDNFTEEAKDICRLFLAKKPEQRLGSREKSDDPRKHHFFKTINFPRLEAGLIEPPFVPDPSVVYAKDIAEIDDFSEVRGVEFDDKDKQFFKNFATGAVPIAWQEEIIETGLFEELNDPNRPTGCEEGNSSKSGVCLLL
To be noted: at 0.1 µM.

Test [10] concerns the target T1, Rhodopsin kinase GRK7 (Homo sapiens). To be noted: at 1 µM.
For test [11], the target named is Serine/threonine-protein kinase MRCK alpha (Homo sapiens) (UniProt Q5VT25). The note with it: at 0.1 µM.
Test [12] has the same target. To be noted: at 1 µM.
Test [13] addresses Serine/threonine-protein kinase MRCK beta (Homo sapiens) (UniProt Q9Y5S2). To be noted: at 0.1 µM.
Test [14] shares this target. The note with it: at 1 µM.
Test [15] has as its target Ribosomal protein S6 kinase alpha-5 (Homo sapiens) (UniProt O75582). To be noted: at 0.1 µM.
Test [16] shares this target. The note with it: at 1 µM.
Test [17] addresses Ribosomal protein S6 kinase alpha-4 (Homo sapiens) (UniProt O75676). The note with it: at 0.1 µM.
For test [18] the target is unchanged. The note with it: at 1 µM.
Test [19] concerns the target Ribosomal protein S6 kinase beta-1 (Homo sapiens) (UniProt P23443). The note with it: at 0.1 µM.
Test [20] shares this target. To be noted: at 1 µM.

Each structure is given as a SMILES string.

This note sets out measurements from ChEMBL document CHEMBL1961873, “Compounds: GSK PKIS; Assays: Nanosyn kinase panel” (2012).

Ribosomal protein S6 kinase beta-1 (Homo sapiens), sequence (P23443 whole entry, looked up): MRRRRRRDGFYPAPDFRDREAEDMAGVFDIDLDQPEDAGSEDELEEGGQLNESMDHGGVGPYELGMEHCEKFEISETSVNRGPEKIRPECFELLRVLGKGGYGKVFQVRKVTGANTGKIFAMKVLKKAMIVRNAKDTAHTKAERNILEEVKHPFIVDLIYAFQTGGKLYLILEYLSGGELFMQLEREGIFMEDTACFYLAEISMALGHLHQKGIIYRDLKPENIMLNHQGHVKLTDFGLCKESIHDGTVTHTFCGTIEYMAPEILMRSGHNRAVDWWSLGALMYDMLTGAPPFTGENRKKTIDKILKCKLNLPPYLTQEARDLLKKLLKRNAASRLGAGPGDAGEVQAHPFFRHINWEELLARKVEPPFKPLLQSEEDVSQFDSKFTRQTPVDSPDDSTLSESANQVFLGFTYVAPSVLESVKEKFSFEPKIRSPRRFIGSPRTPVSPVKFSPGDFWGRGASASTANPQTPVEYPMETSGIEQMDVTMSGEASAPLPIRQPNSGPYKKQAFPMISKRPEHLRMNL
RAC-gamma serine/threonine-protein kinase (Homo sapiens), sequence (Q9Y243 whole entry): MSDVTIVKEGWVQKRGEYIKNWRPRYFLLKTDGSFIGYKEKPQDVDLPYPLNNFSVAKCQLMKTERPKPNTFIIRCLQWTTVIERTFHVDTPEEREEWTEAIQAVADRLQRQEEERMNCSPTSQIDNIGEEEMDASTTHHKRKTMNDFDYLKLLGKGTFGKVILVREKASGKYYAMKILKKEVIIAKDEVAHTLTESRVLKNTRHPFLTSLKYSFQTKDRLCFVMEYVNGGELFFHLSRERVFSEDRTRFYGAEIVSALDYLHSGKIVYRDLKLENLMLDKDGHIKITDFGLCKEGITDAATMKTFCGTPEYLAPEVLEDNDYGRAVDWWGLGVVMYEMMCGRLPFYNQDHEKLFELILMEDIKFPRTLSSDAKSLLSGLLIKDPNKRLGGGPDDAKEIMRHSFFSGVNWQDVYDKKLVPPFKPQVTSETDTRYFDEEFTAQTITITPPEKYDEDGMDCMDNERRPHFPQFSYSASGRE
Serine/threonine-protein kinase MRCK alpha (Homo sapiens), sequence (Q5VT25 whole entry): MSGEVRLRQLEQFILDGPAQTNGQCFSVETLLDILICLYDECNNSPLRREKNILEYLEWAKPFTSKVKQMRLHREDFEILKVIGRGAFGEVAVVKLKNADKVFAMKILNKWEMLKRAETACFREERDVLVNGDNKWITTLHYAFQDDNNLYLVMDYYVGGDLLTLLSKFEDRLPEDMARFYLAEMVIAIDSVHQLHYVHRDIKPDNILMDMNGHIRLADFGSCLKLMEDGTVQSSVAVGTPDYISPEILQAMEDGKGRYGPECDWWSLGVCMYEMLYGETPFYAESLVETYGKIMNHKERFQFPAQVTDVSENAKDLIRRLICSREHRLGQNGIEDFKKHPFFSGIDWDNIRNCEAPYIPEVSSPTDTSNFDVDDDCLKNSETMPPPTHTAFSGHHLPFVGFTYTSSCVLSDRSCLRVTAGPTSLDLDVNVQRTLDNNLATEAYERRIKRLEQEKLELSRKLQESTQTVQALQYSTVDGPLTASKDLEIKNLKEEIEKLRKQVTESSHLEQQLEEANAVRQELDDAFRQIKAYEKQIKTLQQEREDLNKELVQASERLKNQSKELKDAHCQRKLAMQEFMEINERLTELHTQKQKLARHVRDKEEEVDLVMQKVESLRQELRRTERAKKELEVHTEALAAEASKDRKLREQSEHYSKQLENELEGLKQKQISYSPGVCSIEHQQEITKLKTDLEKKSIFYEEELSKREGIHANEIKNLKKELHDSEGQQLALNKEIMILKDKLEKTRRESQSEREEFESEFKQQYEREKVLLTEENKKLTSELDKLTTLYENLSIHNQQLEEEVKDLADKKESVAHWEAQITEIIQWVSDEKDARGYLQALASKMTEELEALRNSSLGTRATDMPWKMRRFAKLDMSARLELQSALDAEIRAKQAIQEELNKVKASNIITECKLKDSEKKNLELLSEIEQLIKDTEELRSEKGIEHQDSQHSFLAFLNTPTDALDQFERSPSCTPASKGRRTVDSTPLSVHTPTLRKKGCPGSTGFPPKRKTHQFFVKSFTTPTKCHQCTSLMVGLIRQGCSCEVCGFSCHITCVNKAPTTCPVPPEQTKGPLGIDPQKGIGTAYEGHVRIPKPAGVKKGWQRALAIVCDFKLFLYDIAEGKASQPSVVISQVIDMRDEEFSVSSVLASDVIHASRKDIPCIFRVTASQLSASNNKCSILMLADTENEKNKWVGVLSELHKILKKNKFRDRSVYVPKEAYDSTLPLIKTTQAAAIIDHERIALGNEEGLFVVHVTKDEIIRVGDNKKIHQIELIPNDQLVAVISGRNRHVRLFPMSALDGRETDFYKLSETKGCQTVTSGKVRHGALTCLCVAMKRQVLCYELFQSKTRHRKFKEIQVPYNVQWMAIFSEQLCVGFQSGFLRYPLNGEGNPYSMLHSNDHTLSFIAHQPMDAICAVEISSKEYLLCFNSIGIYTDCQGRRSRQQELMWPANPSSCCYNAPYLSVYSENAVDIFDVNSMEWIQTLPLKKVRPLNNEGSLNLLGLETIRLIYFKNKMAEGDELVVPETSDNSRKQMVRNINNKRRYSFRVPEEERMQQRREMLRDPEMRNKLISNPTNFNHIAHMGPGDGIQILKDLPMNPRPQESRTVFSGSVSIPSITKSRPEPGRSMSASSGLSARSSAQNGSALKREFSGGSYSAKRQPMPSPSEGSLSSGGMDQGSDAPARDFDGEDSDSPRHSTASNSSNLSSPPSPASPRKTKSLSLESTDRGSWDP
G protein-coupled receptor kinase 6 (Homo sapiens), sequence (P43250 whole entry, looked up): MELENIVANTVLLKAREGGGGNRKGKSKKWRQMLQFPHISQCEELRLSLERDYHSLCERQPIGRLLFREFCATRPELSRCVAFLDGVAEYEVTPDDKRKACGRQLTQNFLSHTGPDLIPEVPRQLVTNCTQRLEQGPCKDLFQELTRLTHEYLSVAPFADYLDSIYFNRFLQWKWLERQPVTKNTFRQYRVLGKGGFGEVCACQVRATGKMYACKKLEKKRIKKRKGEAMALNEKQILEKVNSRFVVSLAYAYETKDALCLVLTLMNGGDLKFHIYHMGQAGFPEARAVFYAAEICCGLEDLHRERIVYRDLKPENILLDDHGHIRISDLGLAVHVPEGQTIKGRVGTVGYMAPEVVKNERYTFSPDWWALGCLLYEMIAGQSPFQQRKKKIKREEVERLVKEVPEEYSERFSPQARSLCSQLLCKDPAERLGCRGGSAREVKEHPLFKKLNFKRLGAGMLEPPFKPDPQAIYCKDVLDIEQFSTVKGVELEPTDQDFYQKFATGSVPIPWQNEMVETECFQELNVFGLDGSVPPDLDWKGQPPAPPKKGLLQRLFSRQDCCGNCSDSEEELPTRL
Ribosomal protein S6 kinase alpha-5 (Homo sapiens), sequence (O75582 whole entry, looked up): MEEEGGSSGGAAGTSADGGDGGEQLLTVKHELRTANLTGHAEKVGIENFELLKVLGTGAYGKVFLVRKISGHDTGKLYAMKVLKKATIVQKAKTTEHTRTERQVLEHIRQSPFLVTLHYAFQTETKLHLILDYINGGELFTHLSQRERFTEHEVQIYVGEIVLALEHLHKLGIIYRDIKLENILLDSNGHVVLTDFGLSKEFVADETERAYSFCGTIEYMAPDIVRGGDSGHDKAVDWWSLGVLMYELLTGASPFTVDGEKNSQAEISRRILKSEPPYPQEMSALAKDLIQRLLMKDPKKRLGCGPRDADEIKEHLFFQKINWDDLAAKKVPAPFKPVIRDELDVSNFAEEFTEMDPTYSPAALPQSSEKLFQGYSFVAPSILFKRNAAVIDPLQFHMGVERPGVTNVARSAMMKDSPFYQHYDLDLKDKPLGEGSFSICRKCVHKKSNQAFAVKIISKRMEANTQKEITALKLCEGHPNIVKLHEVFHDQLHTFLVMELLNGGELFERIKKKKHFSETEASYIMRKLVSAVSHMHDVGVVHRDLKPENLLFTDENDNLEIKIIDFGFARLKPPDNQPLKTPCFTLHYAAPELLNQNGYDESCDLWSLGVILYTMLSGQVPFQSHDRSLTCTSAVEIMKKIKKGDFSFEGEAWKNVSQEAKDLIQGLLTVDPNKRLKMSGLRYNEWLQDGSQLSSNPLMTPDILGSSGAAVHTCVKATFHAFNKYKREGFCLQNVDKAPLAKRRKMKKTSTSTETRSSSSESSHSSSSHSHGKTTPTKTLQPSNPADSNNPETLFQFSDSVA
RAC-alpha serine/threonine-protein kinase (Homo sapiens), sequence (P31749 whole entry): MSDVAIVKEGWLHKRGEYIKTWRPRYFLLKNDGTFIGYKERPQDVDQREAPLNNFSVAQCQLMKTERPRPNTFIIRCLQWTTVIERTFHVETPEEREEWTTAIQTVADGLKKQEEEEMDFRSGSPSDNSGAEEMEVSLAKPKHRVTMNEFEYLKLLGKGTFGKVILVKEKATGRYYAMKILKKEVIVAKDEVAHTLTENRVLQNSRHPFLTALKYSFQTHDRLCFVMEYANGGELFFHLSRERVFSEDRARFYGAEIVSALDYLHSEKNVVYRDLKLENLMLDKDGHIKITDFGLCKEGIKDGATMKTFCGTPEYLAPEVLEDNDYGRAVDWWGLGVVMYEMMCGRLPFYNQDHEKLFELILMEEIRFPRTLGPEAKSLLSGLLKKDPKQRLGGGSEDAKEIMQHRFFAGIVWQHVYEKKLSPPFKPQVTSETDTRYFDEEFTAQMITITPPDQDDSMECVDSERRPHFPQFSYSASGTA
RAC-beta serine/threonine-protein kinase (Homo sapiens), sequence (P31751 whole entry): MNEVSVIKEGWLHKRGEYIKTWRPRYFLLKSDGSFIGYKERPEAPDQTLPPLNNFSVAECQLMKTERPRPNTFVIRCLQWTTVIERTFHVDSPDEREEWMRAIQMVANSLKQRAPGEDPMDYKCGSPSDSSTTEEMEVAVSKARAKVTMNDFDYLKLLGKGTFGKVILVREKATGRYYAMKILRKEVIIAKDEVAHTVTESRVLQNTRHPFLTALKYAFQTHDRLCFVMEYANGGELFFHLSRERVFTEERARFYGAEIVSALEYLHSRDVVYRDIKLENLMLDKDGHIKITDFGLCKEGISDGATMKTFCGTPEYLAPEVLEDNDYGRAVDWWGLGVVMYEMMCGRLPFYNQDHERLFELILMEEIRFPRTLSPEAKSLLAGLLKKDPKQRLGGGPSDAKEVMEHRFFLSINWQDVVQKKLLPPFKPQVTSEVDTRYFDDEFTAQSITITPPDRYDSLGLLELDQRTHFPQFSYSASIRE

With `COc1cccc(-n2cnc3c(N/N=C/c4ccncc4)ncnc32)c1`, the inhibition in [1] is -4.15%; in test [2], -3.41%; in [3], -3.57%; in test [4], -4.73%; in [5], -4.17%; in [6], -3.32%. Moreover, the inhibition in test [7] turned out to be 2.45%; in test [8], 8.28%; in test [9], 1.71%; in [10] it was 5.64%; in [11], 1.59%; in test [12] it was 3.69%. Further, the inhibition in test [13] is 0.38%; in [14] it was 0.7%; in [15], -0.31%; in [16], 1.02%; in test [17], 2.44%; in test [18], 3.95%. Besides, the inhibition in test [19] is -0.32%; in test [20], 1.15%.

Consider `COc1cc2ncn(-c3cc(OCCc4ccccc4)c(C(N)=O)s3)c2cc1OC`, for which the inhibition was 0.55% in test [1]; 0.01% in test [2]; 1.52% in test [3]; 0.89% in test [4]; 1.12% in [5]; -0.88% in [6]. For the same compound, the inhibition in test [7] is -2.45%; in test [8], -0.33%; in test [9], 2.29%; in test [10], 2.5%; in [11], 1.17%; in test [12] it was 2.94%. Moreover, the inhibition was determined as 1.02% in test [13]; 1.01% in test [14]; 1.83% in test [15]; 0.4% in test [16]; 0.49% in test [17]; 0.9% in [18]. The inhibition in test [19] is 1.13%; in [20], 0.05%.

As to `COc1cc(Nc2ncc(-c3ccccc3)o2)cc(OC)c1OC`, the inhibition was -1.72% in test [1]; -1.61% in test [2]; -2.18% in test [3]; -1.88% in test [4]; -1.76% in test [5]; 1.14% in [6]. Also, the inhibition in test [7] is -1.02%; in test [8], -0.02%; in test [9] it was 3.87%; in test [10], -9.33%; in test [11], 2.53%; in test [12], 3.73%. The inhibition in test [13] is 0.08%; in test [14], 0.86%; in [15], 0.23%; in test [16] it was 0.82%; in [17], -1.71%; in test [18], 0.02%. Also, the inhibition in test [19] is -0.45%; in [20], 3.55%.

Regarding `N#Cc1ccc(Oc2nccc(-c3c(-c4ccc(F)cc4)ncn3C3CCNCC3)n2)cc1`, the inhibition is -0.06% in test [1]; 0.41% in test [2]; 0.99% in test [3]; 3.57% in [4]; 2.37% in test [5]; 2.2% in test [6]. Also, the inhibition in test [7] was -0.24%; in [8], 2.68%; in [9], 8.83%; in [10], 5.35%; in test [11] it was -6.56%; in test [12], -3.04%. Further, the inhibition in [13] is -1.06%; in test [14], 0.02%; in test [15] it was 1.54%; in test [16], -0.96%; in test [17], 3.03%; in test [18], 1.76%. Further, the values for the inhibition in test [19] and in test [20] were 1.84% and 2.31%, respectively.

Regarding `Cc1ccc(NC(=O)c2ccoc2)cc1-c1ccc(C(=O)NCC2CC2)cc1`, the inhibition in test [1] turned out to be 0.37%; in test [2] it was 0.55%; in test [3], 0.88%; in test [4] it was 1.23%; in [5], 0.72%; in test [6], 1.87%. The inhibition is -0.54% in test [7]; 1.27% in test [8]; 3.35% in [9]; -1.36% in [10]; -2.51% in test [11]; -2.81% in test [12]. For the same compound, the inhibition was -0.56% in [13]; -1.77% in test [14]; 0.76% in [15]; -1.39% in test [16]; 1.78% in [17]; -0.44% in test [18]. The inhibition in [19] is -0.57%; in test [20] it was -1.48%.

Consider `Cc1ccc(C(=O)NC(C)C)cc1-c1ccc(C(=O)NCC2CC2)cc1`, for which the inhibition was -2.54% in [1]; -2.49% in [2]; -4.74% in test [3]; -3% in [4]; -3.94% in [5]; -1.32% in test [6]. Further, the inhibition was -3.15% in [7]; -2.12% in test [8]; -1.17% in test [9]; -7.32% in test [10]; 0.02% in test [11]; -2.08% in test [12]. Besides, the inhibition in test [13] is 0.15%; in [14], 0.39%; in [15], -3.69%; in test [16] it was -3.9%; in [17], -1.65%; in test [18], -2.17%. In addition, the inhibition in test [19] was -2.1%; in test [20], -2.29%.

For the compound `C[C@@H](Oc1cc(-n2cnc3ccc(OCC4CCN(C)CC4)cc32)sc1C(N)=O)c1ccccc1Cl`, the inhibition in test [1] stood at 0.75%; in test [2] it was 0.38%; in test [3], 1.73%; in test [4], 2.79%; in test [5], 0.98%; in test [6], 3.81%. In addition, the inhibition in test [7] is 4.28%; in test [8], 9.48%; in [9], 10.8%; in [10], 9.71%; in test [11], 3.98%; in test [12], 9.1%. Also, the inhibition in [13] was 1.18%; in test [14], 1.35%; in test [15], 4.97%; in [16], 7.75%; in [17], 3.23%; in test [18], 7.58%. Moreover, the inhibition in test [19] came out at 2.88%; in test [20], 6.79%.
